From PubChem BioAssay (NCI)
Compounds without any hit were thinned out: in the full panel of roughly 83,000, 20% have a hit.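 Treatment: one concentration, 48 hours, 96-well format. Scoring: percent growth, with anything below 10 considered active.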 A number with no mark means an inactive call. Calls of active or inactive are those of the source.

Tests used:
Assay in all cases: NCI-60 one-dose screen, 48 h (100 = growth as untreated, 0 = no growth, -100 = all killed)
Conditions in all cases: 10 µM unless noted
[1] = system: EKVX NSCLC
[2] = system: SN12C renal
[3] = system: UO-31 renal
[4] = system: TK-10 renal
[5] = system: ACHN renal
[6] = system: CAKI-1 renal
[7] = system: A498 renal
[8] = system: CCRF-CEM leukemia
[9] = system: MOLT-4 leukemia
[10] = system: SR leukemia

Compound	growth [1] [%]	growth [2] [%]	growth [3] [%]	growth [4] [%]	growth [5]	growth [6] [%]	growth [7] [%]	growth [8]	growth [9]	growth [10]
COc1cccc(CCC2C(=O)CCCC2=O)c1	116	106	84.3	115	103%	106	131	102%	92.1%	99.1%
C/C(=N/N=C(N)N)c1ccc(N)cc1	119	95.9	69.8	104	102%	38	103	124%	109%	49.3%
c1ccc(N2CCN(c3nncc4ccccc34)CC2)nc1	110	102	96	105	115%	109	97.8	102%	106%	103%
CN(CC(=O)N(Cc1ccc(C2CCCCC2)cc1)c1ccc(C(=O)O)cc1)S(=O)(=O)c1c(F)c(F)c(F)c(F)c1F	92.1	19	81.2	102	68.7%	89.9	93.4	-28.2% (active)	-15.9% (active)	-22.1% (active)
O=C(C(Br)Br)C(Br)C(Br)c1ccccc1 (stereo not given)	117	93.7	17.8	27.7	6.67% (active)	72.7	101	14.8%	27.7%	19.3%
